Cruzain Triton = blocks cruzain activity in presence of Triton detergent; 200,000 compounds, 0.43% hits; purified cruzain, Z-FR-AMC fluorescence, 0.01% Triton; Potency, µM, for the others: max response, negative = inhibition, hits mostly inhibitors; AID 1478; P25779;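 also: plate controls were neutral wells for no effect and buffer without enzyme for full effect; nearly all actives have a fitted effect of over 40% in size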
Target sequence (P25779 123-467 limits assumed): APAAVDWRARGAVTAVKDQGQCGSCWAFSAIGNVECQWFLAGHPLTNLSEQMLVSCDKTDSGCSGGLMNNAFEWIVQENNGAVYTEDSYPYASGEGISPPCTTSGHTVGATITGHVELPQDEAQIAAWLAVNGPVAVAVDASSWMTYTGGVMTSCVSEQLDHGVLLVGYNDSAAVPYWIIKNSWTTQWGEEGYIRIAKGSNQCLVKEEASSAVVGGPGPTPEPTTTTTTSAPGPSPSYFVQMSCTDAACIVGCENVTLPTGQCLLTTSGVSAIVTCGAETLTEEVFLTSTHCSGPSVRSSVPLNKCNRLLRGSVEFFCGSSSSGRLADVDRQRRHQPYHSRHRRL
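Cysteine protease activity tested under reducing, mildly acidic conditions (100 mM sodium acetate pH 5.5, 5 mM DTT) plus 0.01% Triton X-100. Cruzain 1.5 nM; substrate Z-FR-AMC 2 uM; 15 min compound preincubation at room temperature.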
Cruzain inh noDet = inhibitors of Trypanosoma cruzi cruzain without detergent | P25779 | purified cruzain, Z-FR-AMC fluorescence, no detergent | Potency, µM, inactives show max response, negative = inhibition, usual class: inhibitors | 200,000 compounds, 2.3% hits | AID 1476;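 also: plate controls were enzyme without inhibitor for no effect and buffer without enzyme for full effect; nearly all actives have a fitted effect of over 40% in size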
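Purified cruzain at 1.5 nM, pre-incubated 15 min with compound at room temperature in 100 mM sodium acetate pH 5.5, 5 mM DTT, 0.00005% Triton X-100. Reaction started with 2 uM Z-FR-AMC; AMC fluorescence increase over 60 s gives rate.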
Papain counter = papain (Carica papaya) inhibition counter-screen; 410 compounds, 41% hits; Potency, µM, for the others: max response, negative = inhibition, most hits filed as inhibitors; purified papain, Z-FR-AMC fluorescence cleavage; shares compounds with Cruzain Triton;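 also: 0% = no-compound wells and -100% = no-enzyme wells; nearly all actives have a fitted effect of over 35% in size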
Target sequence (P00784 whole entry, looked up): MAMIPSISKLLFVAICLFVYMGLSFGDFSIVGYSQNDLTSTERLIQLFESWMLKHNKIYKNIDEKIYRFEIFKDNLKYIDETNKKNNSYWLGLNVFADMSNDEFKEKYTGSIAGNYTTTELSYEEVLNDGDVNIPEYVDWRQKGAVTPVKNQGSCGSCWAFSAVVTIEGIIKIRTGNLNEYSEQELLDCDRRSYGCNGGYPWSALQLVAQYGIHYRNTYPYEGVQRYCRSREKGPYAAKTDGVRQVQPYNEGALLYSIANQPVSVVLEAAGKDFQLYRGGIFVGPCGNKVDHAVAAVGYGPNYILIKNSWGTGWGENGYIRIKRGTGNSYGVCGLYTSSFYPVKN
* hit, by the source's call. Shown are actives, neighbours in structure and some others; about 2.4% of the full set was active somewhere. Calls follow the shape of the dose curve; as a rule, active = well fitted curve in the direction sought with a large enough effect; inconclusive = small, poorly fitted or top-dose-only effect, or another doubt; inactive = no such curve, though single readings can be large; an effect the other way counts as inactive or inconclusive. Potency is read from the fitted curve at half-maximal effect.

What do the screens show for `COc1cccc(-n2c(SCC(=O)Nc3ccc(F)cc3F)nc3c([nH]c4ccccc43)c2=O)c1`?
Cruzain Triton: -1%; Cruzain inh noDet: -5%

How did O=C(CNC(=O)C1CCCCC1)OCC(=O)c1ccc(F)cc1 do in these assays?
Papain counter: 16µM*

What do the screens show for `Cc1oc(=O)c(NC(=O)c2ccc(Cl)cc2)cc1C(=O)c1ccccc1`?
Cruzain Triton: 2.5µM*; Cruzain inh noDet: 2µM*; Papain counter: 8%

What do the screens show for `O=C(COC(=O)CNC(=O)C1CCCCC1)NC1CCCC1`?
Papain counter: 32µM*

Results for CCCn1c2ccc(F)cc2c2nnc(SCCN3CCCCC3)nc21 ?
Cruzain Triton: 2µM*; Cruzain inh noDet: 2µM*; Papain counter: 13µM*

How did CCCCNC(=O)Cn1c(SCc2cccc(F)c2)nc2ccncc21 do in these assays?
Papain counter: -10%

How did Cc1cc(=O)n(CC(=O)N2CCN(c3ccccc3F)CC2)c2c1c(C)nn2C do in these assays?
Cruzain Triton: -5%; Cruzain inh noDet: 15%

How did COc1ccc(-c2cn(-c3ccc(C)cc3)c(S(=O)(=O)CC(=O)Nc3ccccc3)n2)cc1 do in these assays?
Cruzain Triton: -14%; Cruzain inh noDet: 20µM*

How did O=c1c(-c2cccc(Cl)c2)nc2cncnc2n1Cc1ccc(F)cc1 do in these assays?
Cruzain Triton: 5%; Cruzain inh noDet: -5%

Results for Cc1c(O)nc(SCC(=O)Nc2ccc(Cl)cc2Cl)n(-c2ccc(F)cc2)c1=O ?
Cruzain Triton: -7%; Cruzain inh noDet: 3%

Results for Cc1ccc(OCCCn2c(CCNC(=O)C3CCCCC3)nc3ccccc32)cc1 ?
Papain counter: 25µM*

Results for CCOc1ccc(Br)cc1S(=O)(=O)Nc1ccc(C(=O)OCC(=O)N(C)c2ccccc2)cc1 ?
Cruzain Triton: -7%; Cruzain inh noDet: -16%

How did CN1N/C(=C\c2ccccc2)N=C2C(=O)N(C)C(=O)N=C21 do in these assays?
Papain counter: -10%

How did COc1ccc(NC(=O)Cn2cc(C(=O)c3ccccc3OC)c(=O)c3ccc(C)nc32)cc1OC do in these assays?
Cruzain Triton: -3%; Cruzain inh noDet: 27%

What do the screens show for `Cc1ccc(CN(Cc2cc3cc(C)ccc3[nH]c2=O)Cc2nnnn2Cc2ccccc2)cc1`?
Papain counter: -12%

How did Cc1cccc(C(=O)Nc2nnc(S(=O)(=O)N3c4ccccc4CC3C)s2)c1 (stereo not given) do in these assays?
Cruzain Triton: -5%; Cruzain inh noDet: 8%

Results for CCC(C(=O)NC1CCCCC1)n1c(SCc2ccccc2F)nc2ccncc21 (stereo not given) ?
Cruzain Triton: 13µM*; Cruzain inh noDet: inconclusive; Papain counter: 28µM*

Results for Cc1cc(C)cc(OCC(=O)NC(Cc2c[nH]c3ccccc23)C(=O)O)c1 (stereo not given) ?
Cruzain Triton: -10%; Cruzain inh noDet: 0%

What do the screens show for `O=C(CSc1nnc(-c2ccco2)c(-c2ccco2)n1)Nc1ccccc1`?
Cruzain Triton: 22µM*; Cruzain inh noDet: 20µM*; Papain counter: 25µM*

How did Cc1nn(-c2ccccc2)c2c1C(c1ccc([N+](=O)[O-])cc1)N1C(=N2)C(=O)Nc2ccccc21 (stereo not given) do in these assays?
Cruzain Triton: -10%; Cruzain inh noDet: -9%

How did Cc1ccccc1Nc1nnc(SCC(=O)NC(=O)Nc2ccc3c(c2)OCCO3)s1 do in these assays?
Cruzain Triton: -4%; Cruzain inh noDet: inconclusive

Results for Cc1cccc(NC(=O)CSc2nc3ccc(NC(=O)c4ccccc4)cc3s2)c1 ?
Cruzain Triton: -2%; Cruzain inh noDet: -27%

Results for Cn1c(=O)[nH]c(=O)c2c1nc(NCCO)n2CC(O)COc1ccccc1 (stereo not given) ?
Cruzain Triton: -3%; Cruzain inh noDet: 9%

Results for N#CCCn1c(=O)c(-c2ccccc2)nc2cnc(N3CCNCC3)nc21 ?
Cruzain Triton: -24%; Cruzain inh noDet: -23%

What do the screens show for `COc1ccc(NC(=O)C2CCN(S(=O)(=O)c3ccc4[nH]c5c(c4c3)CCCCC5)CC2)cc1`?
Cruzain Triton: 2%; Cruzain inh noDet: -30%

What do the screens show for `Cc1ccc(-n2c(=O)c3c4c(sc3n(CC(=O)Nc3ccccc3C)c2=O)CCCCC4)cc1C`?
Cruzain Triton: 2%; Cruzain inh noDet: 5%

What do the screens show for `Cc1ccc(S(=O)(=O)NCC(=O)OCN2C(=O)c3ccccc3C2=O)cc1`?
Cruzain Triton: 22µM*; Cruzain inh noDet: 25µM*

What do the screens show for `CCN(CC)C(=O)C1=C(C)Nc2nc3ccccc3n2C1c1ccc(Cl)cc1` (stereo not given)?
Cruzain Triton: -4%; Cruzain inh noDet: 1%

What do the screens show for `CC(C)CC(=O)O/N=C1\C(=O)N(c2ccccc2)c2ccccc21`?
Cruzain Triton: 0.63µM*; Cruzain inh noDet: 2.5µM*; Papain counter: 1.1µM*

Results for CCc1cc2c(=O)[nH]c(-c3ccncc3)nc2s1 ?
Cruzain Triton: 8.9µM*; Cruzain inh noDet: inconclusive; Papain counter: -39%

Results for CCn1c(CNC(=O)Cc2ccc(OC)cc2)nnc1SCC(=O)Nc1nccs1 ?
Cruzain Triton: 5%; Cruzain inh noDet: -7%

What do the screens show for `CN1c2ccccc2C(C)(C)C12C=Cc1cc(O)ccc1O2` (stereo not given)?
Cruzain Triton: -12%; Cruzain inh noDet: 0%

What do the screens show for `Cc1ccc(-c2nc(S(=O)(=O)c3ccccc3)c(N3CCN(c4ccccc4)CC3)o2)cc1`?
Cruzain Triton: -1%; Cruzain inh noDet: -9%

What do the screens show for `O=C(NCC(c1ccc2c(c1)OCO2)N1CCN(c2ccccc2)CC1)c1ccccc1F` (stereo not given)?
Cruzain Triton: 2%; Cruzain inh noDet: 0%

What do the screens show for `CCc1ccc2[nH]c(=O)c(CN(Cc3cccnc3)Cc3nnnn3Cc3ccccc3)cc2c1`?
Papain counter: -4%

What do the screens show for `Cc1ccccc1NC(=O)CSc1nnc(-c2ccco2)c(-c2ccco2)n1`?
Cruzain Triton: 25µM*; Cruzain inh noDet: 3.2µM*; Papain counter: 14µM*

Results for COc1ccccc1N1CCN(c2ccc(=O)n(CC(=O)Nc3ccc(F)c(F)c3)n2)CC1 ?
Cruzain Triton: -2%; Cruzain inh noDet: -6%

How did CCCN(CCC)c1nc(N)c(C#N)c(CC#N)c1C#N do in these assays?
Cruzain Triton: -6%; Cruzain inh noDet: -15%

What do the screens show for `CCN(CC)c1nc(C#N)nc(N2CCOCC2)n1`?
Papain counter: 1µM*

Results for CCOC(=O)c1cc(CC)sc1NC(=O)COc1ccccc1C ?
Cruzain Triton: 9%; Cruzain inh noDet: -5%

How did CCOc1ccc(CN2C(=O)c3ccccc3Sc3ccc(C(=O)NCc4ccc5c(c4)OCO5)cc32)cc1 do in these assays?
Cruzain Triton: -2%; Cruzain inh noDet: 10µM*; Papain counter: 1%

Results for Cn1nc(-c2ccc(Cl)cc2)nc2c(=O)n(C)c(=O)nc1-2 ?
Cruzain Triton: 1.6µM*; Cruzain inh noDet: 1.6µM*; Papain counter: -20%

How did CCc1ccc(OCCCn2c(CCNC(=O)C3CCCCC3)nc3ccccc32)cc1 do in these assays?
Papain counter: 16µM*

Results for Cc1ccc(C)c(CN2C(=O)CSc3ccc(C(=O)NCCc4ccc(Cl)cc4)cc32)c1 ?
Cruzain Triton: -1%; Cruzain inh noDet: 5%

Screening results: PubChem BioAssay, National Center for Advancing Translational Sciences (NCATS)
